From the supplement of paper PMC11732987, “Enantioselective OTUD7B fragment discovery through chemoproteomics screening and high-throughput optimisation” (Communications Chemistry, 2025)
A number with no mark means an inactive call.

Tests used:
Experiment in all cases: log2 ratio of Biotin-Ahx-Ub-VS probe labelling (fragment/DMSO); higher = less target engagement (more negative = stronger competition), active = hit call of the paper (q ≤ 0.05, log2 ratio ≤ -1)
Details in all cases: compound concentration: 200 uM; treatment time: 3 h
USP19 = molecular target: T1, USP19 (UniProt O94966)
T1 sequence (whole entry): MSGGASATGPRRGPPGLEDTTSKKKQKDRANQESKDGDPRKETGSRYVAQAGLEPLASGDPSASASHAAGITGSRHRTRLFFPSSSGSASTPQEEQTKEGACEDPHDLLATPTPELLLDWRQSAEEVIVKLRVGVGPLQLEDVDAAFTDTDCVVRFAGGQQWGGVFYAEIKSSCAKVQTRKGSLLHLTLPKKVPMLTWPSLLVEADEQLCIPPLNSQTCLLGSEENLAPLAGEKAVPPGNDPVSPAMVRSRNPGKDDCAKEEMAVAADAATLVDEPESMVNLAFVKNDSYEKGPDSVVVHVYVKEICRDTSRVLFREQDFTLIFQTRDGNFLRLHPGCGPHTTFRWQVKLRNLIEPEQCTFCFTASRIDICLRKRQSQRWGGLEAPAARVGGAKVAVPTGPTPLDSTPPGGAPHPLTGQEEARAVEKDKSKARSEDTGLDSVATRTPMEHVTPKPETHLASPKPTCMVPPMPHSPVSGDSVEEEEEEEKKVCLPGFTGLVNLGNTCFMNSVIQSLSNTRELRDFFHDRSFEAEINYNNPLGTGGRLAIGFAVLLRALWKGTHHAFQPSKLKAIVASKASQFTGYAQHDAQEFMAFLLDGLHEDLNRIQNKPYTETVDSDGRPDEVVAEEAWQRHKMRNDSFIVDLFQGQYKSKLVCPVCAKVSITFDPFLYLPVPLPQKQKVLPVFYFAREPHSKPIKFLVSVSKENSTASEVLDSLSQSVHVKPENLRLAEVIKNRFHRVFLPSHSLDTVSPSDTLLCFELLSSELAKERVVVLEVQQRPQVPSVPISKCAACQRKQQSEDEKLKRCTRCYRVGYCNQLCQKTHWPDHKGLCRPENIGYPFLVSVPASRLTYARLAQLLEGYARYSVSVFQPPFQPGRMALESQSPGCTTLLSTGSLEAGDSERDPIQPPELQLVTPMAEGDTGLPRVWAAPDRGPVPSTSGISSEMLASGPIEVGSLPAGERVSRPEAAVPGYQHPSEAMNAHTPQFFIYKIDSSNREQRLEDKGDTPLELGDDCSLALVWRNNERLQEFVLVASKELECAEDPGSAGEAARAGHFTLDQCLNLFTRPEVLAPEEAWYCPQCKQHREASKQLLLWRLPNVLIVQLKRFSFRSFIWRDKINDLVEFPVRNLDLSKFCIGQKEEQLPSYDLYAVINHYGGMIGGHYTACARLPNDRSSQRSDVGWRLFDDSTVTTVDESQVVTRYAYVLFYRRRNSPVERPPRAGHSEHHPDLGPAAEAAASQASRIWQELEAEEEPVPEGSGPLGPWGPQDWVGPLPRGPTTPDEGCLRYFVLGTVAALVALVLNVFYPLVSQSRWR
Summary of the method: (§1)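 The table lists average log2 ratios of fragment over vehicle, from an unpaired t-test on global-median-normalised Spectronaut label-free quantities. Proteins with ≥2 unique peptides were used. Samples were HEK293T lysate (495 µg) treated in triplicate with fragment at 200 µM or vehicle for 3 h, then with Biotin-Ahx-Ub-VS (0.5 µM final) for 1 h, with labelled DUBs NeutrAvidin-enriched and run by diaPASEF LC-MS/MS.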

USP22 = molecular target: T2, USP22 (UniProt Q9UPT9)
T2 sequence (whole entry): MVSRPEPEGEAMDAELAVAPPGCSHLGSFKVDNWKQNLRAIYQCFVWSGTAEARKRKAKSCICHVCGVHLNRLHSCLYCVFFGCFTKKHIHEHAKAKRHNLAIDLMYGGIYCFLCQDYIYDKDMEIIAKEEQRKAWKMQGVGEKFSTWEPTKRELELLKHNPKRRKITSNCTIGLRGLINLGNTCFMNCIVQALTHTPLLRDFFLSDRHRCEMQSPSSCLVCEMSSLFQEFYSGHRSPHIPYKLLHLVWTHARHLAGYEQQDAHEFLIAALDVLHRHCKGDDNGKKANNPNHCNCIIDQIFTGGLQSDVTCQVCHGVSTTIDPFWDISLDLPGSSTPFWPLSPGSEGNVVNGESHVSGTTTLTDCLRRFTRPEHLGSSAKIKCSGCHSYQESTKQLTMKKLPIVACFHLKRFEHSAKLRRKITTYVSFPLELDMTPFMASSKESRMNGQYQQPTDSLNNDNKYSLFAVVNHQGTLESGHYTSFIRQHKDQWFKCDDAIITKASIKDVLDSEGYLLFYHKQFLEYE
Summary of the method: as §1

USP24 = USP24 (UniProt Q9UPU5)
USP24, sequence (Q9UPU5 whole entry): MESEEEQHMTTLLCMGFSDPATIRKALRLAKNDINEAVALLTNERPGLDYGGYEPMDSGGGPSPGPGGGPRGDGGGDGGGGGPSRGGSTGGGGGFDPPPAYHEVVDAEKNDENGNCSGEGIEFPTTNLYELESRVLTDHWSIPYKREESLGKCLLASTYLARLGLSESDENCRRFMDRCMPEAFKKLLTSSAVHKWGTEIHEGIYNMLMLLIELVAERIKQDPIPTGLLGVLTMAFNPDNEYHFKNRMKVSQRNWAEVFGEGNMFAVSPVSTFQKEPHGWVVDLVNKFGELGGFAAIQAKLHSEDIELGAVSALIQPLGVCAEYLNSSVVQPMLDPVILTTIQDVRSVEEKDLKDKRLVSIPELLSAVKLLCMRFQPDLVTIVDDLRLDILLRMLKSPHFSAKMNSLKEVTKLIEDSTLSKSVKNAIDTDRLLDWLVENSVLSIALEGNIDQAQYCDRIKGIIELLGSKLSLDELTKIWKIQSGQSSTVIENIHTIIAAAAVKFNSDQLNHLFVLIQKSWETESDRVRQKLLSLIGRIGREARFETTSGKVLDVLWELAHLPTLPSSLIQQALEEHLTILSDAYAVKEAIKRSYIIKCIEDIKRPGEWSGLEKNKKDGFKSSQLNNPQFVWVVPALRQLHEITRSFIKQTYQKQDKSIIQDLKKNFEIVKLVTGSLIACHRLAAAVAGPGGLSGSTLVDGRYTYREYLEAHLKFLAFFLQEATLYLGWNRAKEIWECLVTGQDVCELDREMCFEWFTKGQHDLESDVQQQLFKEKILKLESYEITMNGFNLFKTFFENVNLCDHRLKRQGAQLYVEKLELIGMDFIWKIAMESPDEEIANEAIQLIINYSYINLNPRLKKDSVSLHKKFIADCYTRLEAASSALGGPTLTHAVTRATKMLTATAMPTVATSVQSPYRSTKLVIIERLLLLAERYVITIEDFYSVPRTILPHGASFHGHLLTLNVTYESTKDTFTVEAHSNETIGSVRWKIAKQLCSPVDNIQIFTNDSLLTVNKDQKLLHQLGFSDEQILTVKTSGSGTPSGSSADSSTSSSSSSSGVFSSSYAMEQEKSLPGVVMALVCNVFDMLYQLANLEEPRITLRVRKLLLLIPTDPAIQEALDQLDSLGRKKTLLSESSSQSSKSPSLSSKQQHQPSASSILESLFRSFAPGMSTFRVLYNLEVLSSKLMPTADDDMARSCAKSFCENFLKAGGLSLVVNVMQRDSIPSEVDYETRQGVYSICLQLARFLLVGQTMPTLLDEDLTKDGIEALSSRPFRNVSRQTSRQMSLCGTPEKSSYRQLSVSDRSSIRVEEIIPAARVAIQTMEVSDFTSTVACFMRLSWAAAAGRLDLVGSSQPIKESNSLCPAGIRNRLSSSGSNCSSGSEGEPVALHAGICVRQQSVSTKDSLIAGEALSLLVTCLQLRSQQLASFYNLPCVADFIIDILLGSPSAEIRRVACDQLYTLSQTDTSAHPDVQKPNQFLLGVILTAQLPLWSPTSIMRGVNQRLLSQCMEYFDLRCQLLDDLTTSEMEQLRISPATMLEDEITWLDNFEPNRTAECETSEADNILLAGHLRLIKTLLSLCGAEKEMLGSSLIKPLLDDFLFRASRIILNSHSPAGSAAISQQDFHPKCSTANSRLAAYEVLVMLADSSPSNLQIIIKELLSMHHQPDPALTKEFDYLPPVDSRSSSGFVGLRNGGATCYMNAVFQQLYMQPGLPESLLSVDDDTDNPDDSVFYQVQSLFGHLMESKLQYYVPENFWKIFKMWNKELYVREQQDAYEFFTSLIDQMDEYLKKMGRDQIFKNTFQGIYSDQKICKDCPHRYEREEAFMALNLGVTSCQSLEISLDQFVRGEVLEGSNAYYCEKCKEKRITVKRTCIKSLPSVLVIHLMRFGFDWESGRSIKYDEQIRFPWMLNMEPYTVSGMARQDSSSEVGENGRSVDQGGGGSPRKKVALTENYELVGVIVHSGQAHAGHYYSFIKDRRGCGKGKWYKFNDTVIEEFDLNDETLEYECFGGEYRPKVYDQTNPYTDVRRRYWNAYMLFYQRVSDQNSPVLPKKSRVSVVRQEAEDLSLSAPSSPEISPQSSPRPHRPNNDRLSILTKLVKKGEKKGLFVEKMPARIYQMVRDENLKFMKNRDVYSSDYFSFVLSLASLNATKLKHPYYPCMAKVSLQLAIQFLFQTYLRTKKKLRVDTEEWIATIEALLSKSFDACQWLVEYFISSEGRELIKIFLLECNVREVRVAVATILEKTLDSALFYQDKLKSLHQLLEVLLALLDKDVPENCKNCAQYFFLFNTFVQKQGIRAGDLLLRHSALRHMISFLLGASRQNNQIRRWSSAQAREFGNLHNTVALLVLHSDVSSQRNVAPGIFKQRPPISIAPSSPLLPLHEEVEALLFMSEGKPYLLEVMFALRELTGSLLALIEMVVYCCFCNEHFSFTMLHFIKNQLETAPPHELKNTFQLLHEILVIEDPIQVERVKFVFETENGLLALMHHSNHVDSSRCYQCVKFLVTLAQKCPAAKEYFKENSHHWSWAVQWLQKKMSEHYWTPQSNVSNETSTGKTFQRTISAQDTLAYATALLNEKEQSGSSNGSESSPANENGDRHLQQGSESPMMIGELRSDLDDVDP
Summary of the method: as §1

USP25 = molecular target: T3, USP25 (UniProt Q9UHP3)
T3 sequence (whole entry): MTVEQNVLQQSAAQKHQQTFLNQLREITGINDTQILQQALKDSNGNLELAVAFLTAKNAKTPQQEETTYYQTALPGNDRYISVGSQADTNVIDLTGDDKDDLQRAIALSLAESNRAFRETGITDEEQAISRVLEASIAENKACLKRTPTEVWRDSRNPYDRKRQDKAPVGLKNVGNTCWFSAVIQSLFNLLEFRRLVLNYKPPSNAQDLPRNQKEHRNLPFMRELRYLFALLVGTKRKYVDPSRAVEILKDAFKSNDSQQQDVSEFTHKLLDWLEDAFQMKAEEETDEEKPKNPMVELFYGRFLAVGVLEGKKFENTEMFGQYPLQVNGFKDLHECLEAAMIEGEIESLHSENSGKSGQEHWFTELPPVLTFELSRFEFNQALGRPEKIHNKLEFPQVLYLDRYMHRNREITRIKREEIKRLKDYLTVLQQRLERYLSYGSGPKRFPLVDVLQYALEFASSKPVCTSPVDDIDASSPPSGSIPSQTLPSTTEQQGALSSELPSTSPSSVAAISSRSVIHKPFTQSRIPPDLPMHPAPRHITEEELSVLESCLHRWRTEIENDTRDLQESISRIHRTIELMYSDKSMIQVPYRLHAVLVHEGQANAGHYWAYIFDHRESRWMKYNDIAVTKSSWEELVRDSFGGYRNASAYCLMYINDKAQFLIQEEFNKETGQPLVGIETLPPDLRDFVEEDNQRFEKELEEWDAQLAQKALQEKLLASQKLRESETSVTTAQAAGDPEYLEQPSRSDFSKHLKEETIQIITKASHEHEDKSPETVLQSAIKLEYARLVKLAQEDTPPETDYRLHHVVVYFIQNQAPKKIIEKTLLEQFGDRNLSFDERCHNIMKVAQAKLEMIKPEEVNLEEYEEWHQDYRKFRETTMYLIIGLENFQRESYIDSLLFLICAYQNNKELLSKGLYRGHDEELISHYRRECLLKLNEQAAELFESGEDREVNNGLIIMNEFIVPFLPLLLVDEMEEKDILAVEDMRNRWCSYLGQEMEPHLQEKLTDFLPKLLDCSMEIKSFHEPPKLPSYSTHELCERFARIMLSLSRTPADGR
Summary of the method: as §1

USP28 = molecular target: T4, USP28 (UniProt Q96RU2)
T4 sequence (whole entry): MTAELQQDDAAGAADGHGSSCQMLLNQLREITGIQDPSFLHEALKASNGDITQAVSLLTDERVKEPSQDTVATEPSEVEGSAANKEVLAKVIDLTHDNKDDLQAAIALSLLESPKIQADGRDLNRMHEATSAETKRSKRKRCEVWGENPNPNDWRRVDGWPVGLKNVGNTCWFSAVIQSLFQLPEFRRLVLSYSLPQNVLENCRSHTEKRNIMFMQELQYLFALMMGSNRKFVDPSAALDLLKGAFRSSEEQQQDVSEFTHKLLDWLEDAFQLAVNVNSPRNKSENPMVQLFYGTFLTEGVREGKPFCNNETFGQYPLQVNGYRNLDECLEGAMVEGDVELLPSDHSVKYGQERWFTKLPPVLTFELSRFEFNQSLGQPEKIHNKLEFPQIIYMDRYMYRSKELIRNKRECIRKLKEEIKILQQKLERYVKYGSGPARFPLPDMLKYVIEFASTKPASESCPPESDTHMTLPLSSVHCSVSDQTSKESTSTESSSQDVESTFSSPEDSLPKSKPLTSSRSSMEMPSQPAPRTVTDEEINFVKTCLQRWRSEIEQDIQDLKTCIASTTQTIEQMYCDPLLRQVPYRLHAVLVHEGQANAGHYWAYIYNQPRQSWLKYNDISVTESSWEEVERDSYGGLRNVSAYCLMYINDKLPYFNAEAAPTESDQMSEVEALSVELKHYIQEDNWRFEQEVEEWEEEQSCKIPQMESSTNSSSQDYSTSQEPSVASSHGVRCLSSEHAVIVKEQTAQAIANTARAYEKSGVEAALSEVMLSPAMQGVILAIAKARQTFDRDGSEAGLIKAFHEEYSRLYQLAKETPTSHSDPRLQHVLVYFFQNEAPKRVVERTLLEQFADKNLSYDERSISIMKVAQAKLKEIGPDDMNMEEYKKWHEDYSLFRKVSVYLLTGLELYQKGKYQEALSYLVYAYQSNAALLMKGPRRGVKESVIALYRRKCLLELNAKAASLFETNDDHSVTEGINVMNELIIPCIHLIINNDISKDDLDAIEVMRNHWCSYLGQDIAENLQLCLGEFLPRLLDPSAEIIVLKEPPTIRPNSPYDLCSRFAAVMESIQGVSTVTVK
Summary of the method: as §1

For `O=C(CCl)N1CCc2nc[nH]c2C1c1ccc(Cl)cc1` (stereo not given), which “log2 ratio of Biotin-Ahx-Ub-VS probe labelling” value (“log2 ratio” below) (USP19) is on record?
The value was -0.509.

What about the “log2 ratio” value (USP22) of the same molecule?
Its value is 0.00421.

What about the “log2 ratio” value (USP24) of the same molecule?
Its value is -1.47 (active).

And the “log2 ratio” value (USP25)?
The value was -0.591.

What about the “log2 ratio” value (USP28) of the same molecule?
The value was -0.738.
